# Activity calls are given as the source filed them.
# What was measured:
# [1] = E. coli DRC41 culture turbidity changes, primary screen, E. coli filamentation inducer project, strain DRC41, OD650, 48 h (AID 1152);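 further: E. coli MC1000 strain DRC41 lacking acrAB efflux pump and sulA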; details: E. coli DRC41 (acrAB sulA), higher = more signal, called active from +8 up or from −8 down
# [2] = small-molecule binders of probe aLefty1, primary screen, biochemical, small-molecule microarray, 635/667 nm fluorescence (AID 1153); details: higher = more signal;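 further: score merges spot fluorescence with signal-to-noise ratio from the scanned slide images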
# [3] = PSAC antagonists in infected red cells, primary screen, cell-based, P. falciparum Indochina, OD700, 1 h (AID 1154); details: P. falciparum Indochina infected RBC osmotic lysis, higher = more signal, called active from +8 up or from −8 down
# [4] = PSAC antagonists in infected red cells, primary screen, cell-based, P. falciparum Indochina, OD700, 2 h (AID 1155);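 further: lysis reports solute entry through the parasite surface anion channel PSAC; channel blockers reduce lysis of infected cells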; details: P. falciparum Indochina infected erythrocytes, osmotic lysis OD700; higher = more signal, called active from +8 up or from −8 down
# [5] = osmotic lysis modulators in infected erythrocytes, primary screen, PSAC antagonist project, cell-based, P. falciparum Indochina, OD700, 3 h (AID 1156); details: higher = more signal, called active from +8 up or from −8 down
# [6] = PSAC antagonists in infected red cells, primary screen, cell-based, P. falciparum Indochina, OD700, 18 h (AID 1157); details: P. falciparum Indochina infected erythrocytes, osmotic lysis OD700, 18 h; higher = more signal, called active from +8 up or from −8 down
# [7] = modulators of S6 phosphorylation in cells, primary screen, cell-based, A549, cytoblot, luminescence, serum-stimulated (AID 1158); details: A549 phospho-S6 cytoblot, 5 h, higher = more signal;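 further: serum-stimulated A549 lung adenocarcinoma cells; signal is phosphorylated S6 detected by cytoblot immunostaining with HRP secondary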
# [8] = molecular target: NADPH oxidase 2 (Homo sapiens) (UniProt P04839); experiment: NOX2-dependent H2O2 signal modulators, primary screen, NOX inhibitor project, cell-based, HEK293-NOX2, PMA-stimulated, Amplex Red fluorescence (AID 1159); details: 45 min, higher = more signal, called active from +8 up or from −8 down; further: test concentration not given here
# [9] = molecular target: NADPH oxidase 4 (Homo sapiens) (UniProt Q9NPH5); experiment: NOX4-dependent H2O2 signal modulators, primary screen, NOX inhibitor project, cell-based, HEK293-NOX4, tetracycline-induced, Amplex Red fluorescence (AID 1160); details: 45 min, higher = more signal, called active from +8 up or from −8 down
# [10] = molecular target: NADPH oxidase 5 (Homo sapiens) (UniProt Q96PH1); experiment: NOX5-dependent H2O2 signal modulators, primary screen, NOX inhibitor project, cell-based, HEK293-NOX5, Amplex Red fluorescence (AID 1161); details: HEK293-NOX5, ionomycin, 45 min, higher = more signal
# Sequence of NADPH oxidase 5 (Homo sapiens) (Q96PH1 whole entry, looked up): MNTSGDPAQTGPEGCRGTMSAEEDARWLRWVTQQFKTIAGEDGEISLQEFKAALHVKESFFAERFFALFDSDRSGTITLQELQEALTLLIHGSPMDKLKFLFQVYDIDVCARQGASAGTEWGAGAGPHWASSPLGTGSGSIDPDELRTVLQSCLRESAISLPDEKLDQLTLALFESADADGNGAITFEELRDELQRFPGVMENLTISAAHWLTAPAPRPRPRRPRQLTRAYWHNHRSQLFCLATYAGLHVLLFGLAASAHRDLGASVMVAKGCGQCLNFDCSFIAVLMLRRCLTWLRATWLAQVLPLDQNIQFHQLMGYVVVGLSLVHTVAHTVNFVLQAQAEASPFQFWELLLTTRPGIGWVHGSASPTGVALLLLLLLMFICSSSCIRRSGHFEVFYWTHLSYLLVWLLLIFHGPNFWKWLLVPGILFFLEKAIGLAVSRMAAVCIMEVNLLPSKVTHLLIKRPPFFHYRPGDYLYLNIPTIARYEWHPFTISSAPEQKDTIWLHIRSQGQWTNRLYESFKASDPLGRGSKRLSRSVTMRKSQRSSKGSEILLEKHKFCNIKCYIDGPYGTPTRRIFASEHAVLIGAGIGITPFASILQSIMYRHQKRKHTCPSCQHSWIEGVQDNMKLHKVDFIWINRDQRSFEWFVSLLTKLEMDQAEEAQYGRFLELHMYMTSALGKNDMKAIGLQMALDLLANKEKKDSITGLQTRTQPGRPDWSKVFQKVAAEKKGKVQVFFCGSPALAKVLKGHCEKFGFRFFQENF
# Sequence of NADPH oxidase 2 (Homo sapiens) (P04839 whole entry, looked up): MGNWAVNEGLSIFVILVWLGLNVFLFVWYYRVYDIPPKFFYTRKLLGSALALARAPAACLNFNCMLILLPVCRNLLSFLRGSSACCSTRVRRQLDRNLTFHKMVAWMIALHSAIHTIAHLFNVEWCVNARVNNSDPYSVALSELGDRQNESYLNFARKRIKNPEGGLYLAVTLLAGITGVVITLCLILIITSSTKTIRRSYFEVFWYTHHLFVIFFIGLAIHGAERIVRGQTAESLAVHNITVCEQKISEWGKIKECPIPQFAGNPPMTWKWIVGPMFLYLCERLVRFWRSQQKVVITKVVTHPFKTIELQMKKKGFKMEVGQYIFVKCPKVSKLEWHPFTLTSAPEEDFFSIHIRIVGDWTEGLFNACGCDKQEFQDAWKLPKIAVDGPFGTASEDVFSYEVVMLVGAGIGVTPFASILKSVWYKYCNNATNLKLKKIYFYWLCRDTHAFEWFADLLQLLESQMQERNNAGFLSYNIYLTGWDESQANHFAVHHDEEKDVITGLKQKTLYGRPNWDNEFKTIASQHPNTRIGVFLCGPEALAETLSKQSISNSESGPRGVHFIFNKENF
# Sequence of NADPH oxidase 4 (Homo sapiens) (Q9NPH5 whole entry, looked up): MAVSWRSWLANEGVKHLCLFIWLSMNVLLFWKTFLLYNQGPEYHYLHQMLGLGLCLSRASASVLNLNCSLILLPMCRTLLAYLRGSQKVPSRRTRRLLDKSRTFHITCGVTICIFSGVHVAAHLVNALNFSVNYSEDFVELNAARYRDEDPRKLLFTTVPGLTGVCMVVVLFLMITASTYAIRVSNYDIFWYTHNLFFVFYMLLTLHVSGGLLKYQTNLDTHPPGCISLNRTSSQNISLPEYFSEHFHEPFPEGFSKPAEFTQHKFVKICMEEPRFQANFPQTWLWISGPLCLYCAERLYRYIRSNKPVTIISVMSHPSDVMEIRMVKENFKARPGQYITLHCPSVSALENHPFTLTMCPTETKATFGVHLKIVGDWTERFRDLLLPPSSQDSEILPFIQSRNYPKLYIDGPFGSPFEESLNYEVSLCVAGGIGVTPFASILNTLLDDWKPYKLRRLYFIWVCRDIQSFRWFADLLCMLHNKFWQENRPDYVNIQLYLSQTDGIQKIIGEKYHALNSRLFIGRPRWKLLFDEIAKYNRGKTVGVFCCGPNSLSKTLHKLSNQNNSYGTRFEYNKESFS
Compound,z-score [1],composite z-score [2],z-score [3],z-score [4],z-score [5],z-score [6],z-score [7],z-score [8],z-score [9],z-score [10]
COC(=O)[C@@]1(Cc2ccc(F)cc2)[C@H]2c3cc(C(=O)N4CCCC4)n(CCF)c3C[C@H]2CN1C(=O)c1ccccc1,-0.379 (inactive),2.02,6.17 (inactive),0.237 (inactive),0.423 (inactive),0.715 (inactive),0.563,0.6 (inactive),-0.248 (inactive),-0.159
CC(C)C(O)C1C=CC2C(=O)N(C)C(=O)C2N1Nc1ccccc1 (stereo not given),-0.532 (inactive),0.124,-0.162 (inactive),1.18 (inactive),0.448 (inactive),0.778 (inactive),-0.679,-1.43 (inactive),-3.72 (inactive),-2.93
Cc1c(NC(=O)/C(C#N)=C/C=C/c2ccccc2[N+](=O)[O-])c(=O)n(-c2ccccc2)n1C,0.56 (inactive),-0.184,2.91 (inactive),0.548 (inactive),0.681 (inactive),0.0839 (inactive),-0.243,-0.235 (inactive),0.0287 (inactive),0.657
CN(C)CCCN1C(=O)[C@@]2(c3ccc([N+](=O)[O-])cc3)CC(=O)N(CC34CC5CC(CC(C5)C3)C4)[C@@H]2c2ccc(CO)cc21,0.388 (inactive),-0.0662,2.1 (inactive),-0.451 (inactive),1.27 (inactive),-0.405 (inactive),0.299,-2.29 (inactive),-0.0839 (inactive),1.56
COCCOC(=O)N1C(=O)[C@@]2(c3cc(C#CC4=CCCCC4)ccc31)[C@H](c1ccc(O)cc1)N1[C@H](c3ccccc3)[C@H](c3ccccc3)OC(=O)[C@H]1[C@@H]2C(=O)Nc1nc2ccccc2s1,-0.567 (inactive),0.571,2.09 (inactive),1.76 (inactive),0.599 (inactive),1.81 (inactive),-0.507,1.55 (inactive),-0.0515 (inactive),0.897
CN(C)CCCCNC(=O)[C@H]1C[C@H]2C(=O)N3CCC[C@H]3C(=O)N2[C@H]1c1ccc(O)cc1,1.67 (inactive),-0.926,0.148 (inactive),-1.79 (inactive),1.55 (inactive),-2.18 (inactive),0.752,-0.714 (inactive),-0.561 (inactive),-3.16
CCN(CC)c1ccc(N2CC=CC34O[C@@H]5/C=C\CCC(C)OC(=O)C5[C@H]3C(=O)N(CCO)[C@@H]4C2=O)cc1 (stereo not given in full),-0.244 (inactive),0.33,3.17 (inactive),0.615 (inactive),0.411 (inactive),0.162 (inactive),-0.369,-0.361 (inactive),0.785 (inactive),1.36
CC(C)(C)OC(=O)CC[C@@]1(C(=O)O)N=C(c2ccc(OCCCO)cc2)O[C@@H]1c1ccccc1,0.0442 (inactive),0.284,6.52 (inactive),0.0947 (inactive),-0.819 (inactive),0.0734 (inactive),-0.407,0.104 (inactive),1.27 (inactive),0.548
CN1C2C=C(CCCO)C(C3C(=O)N(C(N)=O)C(=O)C32)C1c1cccs1 (stereo not given),-0.214 (inactive),-0.101,1.12 (inactive),0.273 (inactive),0.13 (inactive),0.431 (inactive),-0.633,0.824 (inactive),-0.845 (inactive),0.259
CC(C)(C)OC(=O)CC[C@]1(C(=O)NCCN2CCOCC2)N=C(c2ccc(OCCCO)cc2)O[C@H]1c1ccccc1,0.167 (inactive),0.119,12.5 (active),1.5 (inactive),0.531 (inactive),0.47 (inactive),-0.501,0.618 (inactive),1.54 (inactive),1.42
COCCCNC(=O)[C@@]1(Sc2ccc(C)cc2)CC(=O)N(C2Cc3ccccc3C2)[C@@H]1c1ccc(CO)cc1I,-0.713 (inactive),-0.0366,4.51 (inactive),0.427 (inactive),-0.23 (inactive),-0.0133 (inactive),0.224,2.2 (inactive),-1.15 (inactive),1.23
CCOC(=O)C[C@H]1[C@H](OC(=O)Cc2ccc3c(c2)OCO3)[C@@H](NC(=O)C2CCCCC2)c2cc(OCCCO)ccc2N1C(=O)c1ccc2ccccc2n1,0.699 (inactive),-0.106,1.88 (inactive),-0.954 (inactive),-0.13 (inactive),-2.2 (inactive),1.17,-1.86 (inactive),0.214 (inactive),-2.62
COC(=O)[C@]1(CCS(=O)(=O)c2ccccc2)N=C(c2ccc(OCCCO)cc2)O[C@@H]1c1ccccc1CN=[N+]=[N-],-2.11 (inactive),0.15,30.4 (active),28 (active),1.82 (inactive),5.19 (inactive),-0.505,-5.83 (inactive),-1.31 (inactive),-3.08

# Reference: PubChem BioAssay
